The nature of assay [1]: NCI Yeast Anticancer Drug Screen. Data for the rad50 strain (AID 155).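 Note: 0% = growth of vehicle-only cultures of the same strain.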 The conditions noted are these: S. cerevisiae rad50 strain growth inhibition, active compounds read high. The method in brief:
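Yeast carrying a defined DNA repair defect were exposed to test compounds, and growth was compared with vehicle-treated controls to give percent inhibition.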

The nature of assay [2]: NCI Yeast Anticancer Drug Screen. Data for the mec2-1 strain (AID 157). As to conditions: S. cerevisiae mec2-1 strain, active compounds read high. The method in brief:
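Growth inhibition is read against vehicle-treated controls after compound exposure of the mec2-1 yeast strain, which is defective in DNA damage repair or cell cycle control.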

Assay [3] in a line: NCI Yeast Anticancer Drug Screen. Data for the sgs1 mgt1 strain (AID 161).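 Note: 0% = growth of cultures given vehicle only.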 As to conditions: S. cerevisiae sgs1 mgt1 strain, active compounds read high. The method in brief:
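Compounds are added to genetically altered yeast, and growth is compared with cultures given vehicle alone to give percent inhibition.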

The nature of assay [4]: NCI Yeast Anticancer Drug Screen. Data for the cln2 rad14 strain (AID 165).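 Note: 0% = growth equal to vehicle treated cultures.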 The conditions noted are these: S. cerevisiae cln2 rad14 strain, active compounds read high. The method in brief:
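Growth inhibition, relative to vehicle-treated controls, is the read-out. The test organism is a yeast strain with defined genetic alterations, cln2 rad14.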

The nature of assay [5]: NCI Yeast Anticancer Drug Screen. Data for the bub3 strain (AID 167). The conditions noted are these: S. cerevisiae bub3 mutant strain, active compounds read high. The method in brief: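 Compounds were applied to a genetically altered yeast strain carrying a cell-cycle control defect. Growth inhibition was scored against vehicle-treated controls.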
Assay [6] can be described thus: NCI Yeast Anticancer Drug Screen. Data for the mlh1 rad18 strain (AID 175). As to conditions: S. cerevisiae mlh1 rad18 strain growth inhibition, active compounds read high. The method in brief:
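Cells of a genetically altered yeast strain, deficient in DNA damage repair, were treated with compound. Their growth was then compared with that of vehicle-treated cultures to give inhibition.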

[7] abbreviates: at 5.0 µM (retest, dose inferred, filed as 0.5).
The mark [8] stands for this setting: at 50.0 µM (retest, dose inferred, filed as 5.0).

This is part of a sample that, as a whole, favours compounds with a hit. Of some 79,000 tested, about 15% had one in any assay. A number with no mark means an inactive call. The source made the active and inactive calls. Cut-off read from the data, not from the text of the source: active = growth inhibition above about 70%; inactive = the rest.

With `Cc1cc(C(O)(C(F)(F)F)C(F)(F)F)c(I)c(C(O)(C(F)(F)F)C(F)(F)F)c1`, the growth inhibition was 100% (active) in assay [1] (setting [7]); 100% (active) in assay [1] (setting [8]); 97.3% (active) in assay [1] (at 50.0 µM); 99% (active) in assay [2] (setting [7]); 100% (active) in assay [2] (setting [8]); 99.2% (active) in assay [2] (at 50.0 µM). The growth inhibition was 99% (active) in assay [3] (setting [7]); 100% (active) in assay [3] (setting [8]); 99.2% (active) in assay [3] (at 50.0 µM); 98% (active) in assay [4] (setting [7]); 99% (active) in assay [4] (setting [8]); 89.8% (active) in assay [4] (at 50.0 µM). In addition, the growth inhibition was 99% (active) in assay [5] (setting [7]); 99% (active) in assay [5] (setting [8]); 98.7% (active) in assay [5] (at 50.0 µM); 99% (active) in assay [6] (setting [7]); 99% (active) in assay [6] (setting [8]); 98.5% (active) in assay [6] (at 50.0 µM).
As for `CCCCCCCCCCCCCCCCCC[N+]1(C)CCC[N+](C)(CCCCCCCCCCCCCCCCCC)CC1` (stereo unspecified), the growth inhibition in assay [1] (setting [7]) is 2%; in assay [1] (setting [8]) it was 26%; in assay [1] (at 50.0 µM), 41.8%; in assay [2] (setting [7]), -3%; in assay [2] (setting [8]), 17%; in assay [2] (at 50.0 µM) it was 83.4% (active). Besides, the growth inhibition in assay [3] (setting [7]) was 2%; in assay [3] (setting [8]), 53%; in assay [3] (at 50.0 µM) it was 47%; in assay [4] (setting [7]), 0%; in assay [4] (setting [8]) it was 3%; in assay [4] (at 50.0 µM) it was 7.9%. The growth inhibition is 0% in assay [5] (setting [7]); 77% (active) in assay [5] (setting [8]); 50.6% in assay [5] (at 50.0 µM); 2% in assay [6] (setting [7]); 24% in assay [6] (setting [8]); 84% (active) in assay [6] (at 50.0 µM).
With `CCOC(=O)CC(=O)/C=C/c1ccncc1`, the growth inhibition was 1% in assay [1] (setting [7]); 5% in assay [1] (setting [8]); -19.2% in assay [1] (at 50.0 µM); -2% in assay [2] (setting [7]); 0% in assay [2] (setting [8]); -8.45% in assay [2] (at 50.0 µM). For the same molecule, the growth inhibition is -10% in assay [3] (setting [7]); -6% in assay [3] (setting [8]); -5.25% in assay [3] (at 50.0 µM); 3% in assay [4] (setting [7]); 1% in assay [4] (setting [8]); 68.7% in assay [4] (at 50.0 µM). The growth inhibition in assay [5] (setting [7]) was 5%; in assay [5] (setting [8]) it was 4%; in assay [5] (at 50.0 µM), -9.3%; in assay [6] (setting [7]), 1%; in assay [6] (setting [8]), 3%; in assay [6] (at 50.0 µM) it was 0.7%.
Turning to `O=C(/C(=C\I)c1ccccc1)c1ccccc1`, the growth inhibition in assay [1] (setting [7]) is 6%; in assay [1] (setting [8]) it was 6%; in assay [1] (at 50.0 µM), 88.5% (active); in assay [2] (setting [7]) it was -15%; in assay [2] (setting [8]), -15%; in assay [2] (at 50.0 µM) it was 92.5% (active). Also, the growth inhibition was -8% in assay [3] (setting [7]); -8% in assay [3] (setting [8]); 86.4% (active) in assay [3] (at 50.0 µM); -6% in assay [4] (setting [7]); -6% in assay [4] (setting [8]); 89.9% (active) in assay [4] (at 50.0 µM). In addition, the growth inhibition is -24% in assay [5] (setting [7]); -24% in assay [5] (setting [8]); 90.2% (active) in assay [5] (at 50.0 µM); -13% in assay [6] (setting [7]); -13% in assay [6] (setting [8]); 86.7% (active) in assay [6] (at 50.0 µM).
Take `[N-]=[N+]=Nc1c([N+](=O)[O-])c(=O)n(-c2ccccc2)c2ccccc12`: the growth inhibition in assay [1] (setting [7]) is -8%; in assay [1] (setting [8]) it was 34%; in assay [1] (at 50.0 µM) it was 65.1%; in assay [2] (setting [7]), -3%; in assay [2] (setting [8]), 54%; in assay [2] (at 50.0 µM), 67.3%. In addition, the growth inhibition in assay [3] (setting [7]) is 0%; in assay [3] (setting [8]) it was 32%; in assay [3] (at 50.0 µM), 70% (active); in assay [4] (setting [7]), 27%; in assay [4] (setting [8]), 21%; in assay [4] (at 50.0 µM), 46.9%. Also, the growth inhibition was -21% in assay [5] (setting [7]); 62% in assay [5] (setting [8]); 61% in assay [5] (at 50.0 µM); 4% in assay [6] (setting [7]); 57% in assay [6] (setting [8]); 68.2% in assay [6] (at 50.0 µM).
Turning to `Cc1ccc(C(C)C)c(O)c1N/N=C/c1cc(Cl)ccc1O`, the growth inhibition in assay [1] (setting [7]) is 2%; in assay [1] (setting [8]), 55%; in assay [1] (at 50.0 µM), 73% (active); in assay [2] (setting [7]) it was 3%; in assay [2] (setting [8]) it was 25%; in assay [2] (at 50.0 µM) it was -0.3%. Also, the growth inhibition in assay [3] (setting [7]) was 1%; in assay [3] (setting [8]) it was 82% (active); in assay [3] (at 50.0 µM), 41.9%; in assay [4] (setting [7]) it was 2%; in assay [4] (setting [8]) it was 26%; in assay [4] (at 50.0 µM) it was -4.05%. In addition, the growth inhibition in assay [5] (setting [7]) is 1%; in assay [5] (setting [8]), 48%; in assay [5] (at 50.0 µM), 58.1%; in assay [6] (setting [7]), 2%; in assay [6] (setting [8]), 83% (active); in assay [6] (at 50.0 µM), 36.8%.
Take `Cc1cc(=O)oc2c3c(ccc12)OC(c1ccc(Br)cc1)CC3=O` (stereo unspecified): the growth inhibition in assay [1] (setting [7]) was 28%; in assay [1] (setting [8]), 24%; in assay [1] (at 50.0 µM) it was 6.65%; in assay [2] (setting [7]), 15%; in assay [2] (setting [8]) it was 12%; in assay [2] (at 50.0 µM), -7.8%. Moreover, the growth inhibition in assay [3] (setting [7]) is 19%; in assay [3] (setting [8]), 20%; in assay [3] (at 50.0 µM) it was 6.8%; in assay [4] (setting [7]), 11%; in assay [4] (setting [8]), 27%; in assay [4] (at 50.0 µM), -12.8%. The growth inhibition in assay [5] (setting [7]) was 24%; in assay [5] (setting [8]), 23%; in assay [5] (at 50.0 µM), -3%; in assay [6] (setting [7]), 22%; in assay [6] (setting [8]), 15%; in assay [6] (at 50.0 µM), -6.6%.

These data come from PubChem BioAssay (NCI).
